Laboratory results: the antibiotic and cytotoxicity screens of Wong et al. (2023)
The campaign covered roughly 39,000 compounds. About 500 (1.3%) were called active. Only a selection was taken, and actives are over-represented in it overall.

The compounds below were run on S. aureus RN4220 (assay: growth inhibition call (relative growth <= 0.2)). Settings: 50 µM.

Growth inhibition call, inactive:
C[C@@H]1CN([C@H](C)CO)C(=O)CCCn2nncc2CO[C@@H]1CN(C)C(=O)Nc1ccc(C(F)(F)F)cc1, C[C@H]1CN([C@@H](C)CO)C(=O)c2cc(NC(=O)CCCN(C)C)ccc2O[C@H]1CN(C)Cc1ccc(C(=O)O)cc1, C[C@@H]1CN([C@@H](C)CO)C(=O)c2cc(NC(=O)Nc3ccc(F)cc3)ccc2O[C@@H](C)CCCCO[C@@H]1CN(C)Cc1ccccc1, O=C(N[C@H](c1ccc(Cl)cc1)c1ccsc1)C1CCN(Cc2ccc(Oc3ccccc3)cc2)CC1, Cc1ccc(S(=O)(=O)N2CCN(CC(=O)N/N=C/c3ccccn3)CC2)cc1, CC(C)c1cc2c(cc1S(=O)(=O)O)[C@@]1(C)CCC[C@@](C)(C(=O)O)[C@@H]1CC2, OC1OC(c2ccc(Cl)c(Cc3ccc(OC4CCOC4)cc3)c2)C(O)C(O)C1O (centres undefined), C[C@H]1CN([C@@H](C)CO)C(=O)c2cccc(NS(C)(=O)=O)c2O[C@@H]1CN(C)S(=O)(=O)c1ccc(F)cc1, COc1cccc(S(=O)(=O)N[C@@H]2CC[C@H](CC(=O)NC3CCC3)O[C@@H]2CO)c1, CC(Cc1cccc(C(F)(F)F)c1)NCCOC(=O)c1ccccc1.Cl (centres undefined), COc1nc(N)nc2c1ncn2[C@@H]1O[C@H](CO)[C@@H](O)[C@@H]1O, C[C@@H](N)c1ccc(F)cc1F, Cn1cnc(S(=O)(=O)N2C[C@H](O)COC[C@@H]3O[C@@H](CC(=O)NC4CCCC4)CC[C@H]32)c1, CO[C@H](CN(C)C(=O)Nc1ccc(C(F)(F)F)cc1)[C@@H](C)CN(Cc1ccccc1Cl)[C@@H](C)CO, C[C@H](CO)N1C[C@H](C)[C@@H](CN(C)Cc2ccc(C(F)(F)F)cc2)Oc2ccc(NC(=O)C3CCCCC3)cc2C1=O, COc1ccc(S(=O)(=O)Nc2cccc3c2O[C@@H](CN(C)S(=O)(=O)c2cn(C)cn2)[C@@H](C)CN([C@H](C)CO)C3=O)cc1, CCCN(C)C[C@@H]1OCCCC[C@@H](C)Oc2ccc(NC(=O)Nc3ccc(C(F)(F)F)cc3)cc2C(=O)N([C@H](C)CO)C[C@@H]1C, C[C@@H]1CN([C@H](C)CO)C(=O)c2c(c3ccccc3n2C)-c2ccccc2CO[C@H]1CN(C)Cc1ccc(C(=O)O)cc1, COCC#Cc1ccc2c(c1)O[C@H](CN(C)C(=O)c1ccccc1F)[C@H](C)CN([C@H](C)CO)S2(=O)=O, Cc1noc(C)c1S(=O)(=O)Nc1ccc2c(c1)CC(=O)N([C@@H](C)CO)C[C@H](C)[C@H](CN(C)Cc1ccc(C(=O)O)cc1)O2, C[C@@H]1CN([C@H](C)CO)C(=O)c2cccc(NC(=O)CCCCCC(=O)Nc3ccccc3N)c2O[C@@H]1CN(C)Cc1ccc(-c2ccccc2)cc1, CC(C)NC(=O)Nc1cccc2c1O[C@H](CN(C)S(=O)(=O)c1ccc(F)cc1)[C@H](C)CN([C@H](C)CO)C2=O, C[C@@H]1CCCCO[C@H](CN(C)C(=O)Nc2ccccc2)[C@H](C)CN([C@H](C)CO)C(=O)c2cc(NS(=O)(=O)c3ccc(Cl)cc3)ccc2O1, Cn1cnc(S(=O)(=O)N2C[C@H](O)COC[C@H]3O[C@H](CC(=O)NC4CCC4)CC[C@@H]32)c1, C[C@@H]1CN([C@@H](C)CO)C(=O)Cc2cc(NC(=O)c3ccncc3)ccc2O[C@@H]1CN(C)S(=O)(=O)c1ccc(F)cc1, N[C@@H]1CC[C@@H](CCn2cc(C3(O)CCCC3)nn2)O[C@H]1CO, Cn1cnc(CCNC(=O)C[C@@H]2CC[C@@H]3[C@H](COC[C@@H](O)CN3C(=O)Nc3ccc(C(F)(F)F)cc3)O2)c1, CN(C)CCC=C1c2ccccc2CCc2ccccc21.Cl, CCOC(=O)c1cc2c(c(-c3cccc(Br)c3)n1)[C@@H](CCO[Si](C)(C)C(C)(C)C)N(S(=O)(=O)C(C)(C)C)C2, COc1cc(C)c(C(=O)Oc2cc(C)c(C(=O)O)c(O)c2)c(O)c1, COc1ccc(S(=O)(=O)N(C)C[C@@H]2Oc3c(NC(=O)NC(C)C)cccc3C(=O)N([C@H](C)CO)C[C@H]2C)cc1, Cn1sccc1=O, O=C(C[C@@H]1CC[C@@H]2[C@H](COC[C@H](O)CN2S(=O)(=O)c2ccccc2)O1)N1CCOCC1, CCn1cc(C(=O)O)c(=O)c2cnc(N3CCCC3)nc21, COc1ccc(S(=O)(=O)N(C)C[C@@H]2OCc3cnnn3CCCC(=O)N([C@@H](C)CO)C[C@H]2C)cc1, O=C(O)CN(CCc1ccccc1)CC(=O)O, CN(C)CCC=C1c2ccccc2COc2ccccc21.Cl, O=C(C[C@@H]1CC[C@H]2[C@@H](COC[C@H](O)CN2C(=O)Nc2ccc(Cl)cc2)O1)NCCc1ccncc1, Cc1noc(C)c1S(=O)(=O)Nc1cccc2c1O[C@@H](CN(C)S(=O)(=O)c1ccccc1)[C@@H](C)CN([C@H](C)CO)C2=O, C[C@@H]1CN([C@@H](C)CO)C(=O)c2cc(NS(C)(=O)=O)ccc2O[C@@H](C)CCCCO[C@H]1CN(C)S(=O)(=O)c1cn(C)cn1, C[C@@H]1CCCCO[C@@H](CN(C)C(=O)C2CCCCC2)[C@@H](C)CN([C@@H](C)CO)C(=O)c2cc(NS(=O)(=O)c3cccs3)ccc2O1, C=CCNC(=O)[C@H]1[C@@H]2C(=O)O[C@@H](c3ccccc3)[C@@H](c3ccccc3)N2[C@@H](c2ccc(O)cc2)[C@]12C(=O)Nc1ccc(C#CC3=CCCCC3)cc12, COc1ccc(S(=O)(=O)N(C)C[C@@H]2Oc3ccc(NC(=O)c4ccncc4)cc3C(=O)N([C@H](C)CO)C[C@H]2C)cc1, C[C@H]1CCCCO[C@H](CN(C)C(=O)C2CCCCC2)[C@@H](C)CN([C@@H](C)CO)C(=O)c2cc(NC(=O)c3ccccc3)ccc2O1, CC(C)NC(=O)N[C@@H]1CC[C@H](CCN)O[C@@H]1CO, CO[C@@H]1CN(C)C(=O)c2ccc(NC(=O)C3CC3)cc2OC[C@H](C)N(C(=O)CN2CCOCC2)C[C@H]1C, CC(C)NC(=O)N(C)C[C@@H]1Oc2ccc(NC(=O)Cc3ccccc3)cc2CC(=O)N([C@H](C)CO)C[C@@H]1C, C[C@@H](O)COC[C@H]1O[C@@H]2O[C@H]3[C@H](O)[C@@H](O)[C@@H](O[C@H]4[C@H](O)[C@@H](O)[C@@H](O[C@H]5[C@H](O)[C@@H](O)[C@@H](O[C@H]6[C@H](O)[C@@H](O)[C@@H](O[C@H]7[C@H](O)[C@@H](O)[C@@H](O[C@H]8[C@H](O)[C@@H](O)[C@@H](O[C@H]1[C@H](O)[C@H]2O)O[C@@H]8COC[C@@H](C)O)O[C@@H]7COC[C@@H](C)O)O[C@@H]6COC[C@@H](C)O)O[C@@H]5COC[C@@H](C)O)O[C@@H]4COC[C@@H](C)O)O[C@@H]3COC[C@@H](C)O, C=C[C@](C)(O)CC/C=C(\C)C(=O)O[C@@H]1[C@@H](O[C@@](C)(C=C)CC/C=C(\C)C(=O)O[C@H]2C[C@@]3(C(=O)O[C@H]4OC[C@@H](O[C@H]5O[C@@H](CO)[C@@H](O)[C@@H](O[C@H]6O[C@@H](CO)[C@@H](O[C@H]7O[C@@H](CO)[C@@H](O)[C@@H](O)[C@@H]7O)[C@@H](O)[C@@H]6O)[C@@H]5O)[C@@H](O)[C@@H]4O)[C@@H](O)C[C@@]4(C)C(=CC[C@H]5[C@@]6(C)CC[C@@H](O[C@H]7O[C@@H](CO)[C@@H](O[C@H]8O[C@@H](CO)[C@@H](O)[C@@H](O[C@H]9OC[C@@H](O)[C@@H](O)[C@@H]9O)[C@@H]8O)[C@@H](O)[C@@H]7O)C(C)(C)[C@@H]6CC[C@@]54C)[C@@H]3CC2(C)C)OC[C@@H](O)[C@H]1O, C[C@@H]1CCCCO[C@H](CN(C)C(=O)NC2CCCCC2)[C@H](C)CN([C@@H](C)CO)C(=O)c2cc(NS(=O)(=O)c3ccc(F)cc3)ccc2O1, O=C(O)CN1C(=O)c2cccc3cccc(c23)C1=O, NCc1ccccc1-n1cccn1

Growth inhibition call, active:
CCCCC/C=C/CCC(=O)N[C@H]1[C@H](Oc2c3cc4cc2Oc2ccc(cc2Cl)[C@@H](O[C@@H]2O[C@H](CO)[C@@H](O)[C@H](O)[C@H]2NC(C)=O)[C@@H]2NC(=O)[C@H](NC(=O)[C@@H]4NC(=O)[C@H]4NC(=O)[C@@H](Cc5ccc(c(Cl)c5)O3)NC(=O)[C@H](N)c3ccc(O)c(c3)Oc3cc(O)cc4c3)c3ccc(O)c(c3)-c3c(O[C@H]4O[C@H](CO)[C@@H](O)[C@H](O)[C@@H]4O)cc(O)cc3[C@@H](C(=O)O)NC2=O)O[C@H](CO)[C@@H](O)[C@@H]1O, O=C(C[C@H]1CC[C@@H]2[C@H](COC[C@@H](O)CN2C(=O)Nc2ccc(Cl)c(Cl)c2)O1)NCc1ccncc1, C[C@@H]1CN([C@H](C)CO)C(=O)CCCn2nncc2CO[C@H]1CN(C)C(=O)Nc1ccc(C(F)(F)F)cc1, CC1(C)S[C@H]2[C@@H](NC(=O)[C@@H](NC(=O)N3CCN(S(C)(=O)=O)C3=O)c3ccccc3)C(=O)N2[C@@H]1C(=O)O, Cc1ccccc1-c1cc(N2CCN(C)CC2)ncc1N(C)C(=O)C(C)(C)c1cc(C(F)(F)F)cc(C(F)(F)F)c1, CO[C@@H]1CN(C)C(=O)c2cc(NC(=O)C3CCOCC3)ccc2OC[C@@H](C)N(C(=O)Nc2ccc(C(F)(F)F)cc2)C[C@H]1C, Cc1cc(C2CCCCC2)n(O)c(=O)c1.NCCO, O=C(C[C@@H]1CC[C@H]2[C@@H](COC[C@@H](O)CN2C(=O)Nc2cccc(Cl)c2)O1)NCCCN1CCOCC1, Cl.NC1CCN(c2c(F)cc3c(=O)c(C(=O)O)cn(C4CC4)c3c2Cl)C1 (centres undefined), CNC1C(OC2OC(CO)C(N)C(O)C2O)OC2CC(N)C(OC3C(N)CC(N)C(O)C3O)OC2C1O.O=S(=O)(O)O (centres undefined), CC(=O)O[C@H]1C[C@@]2(C)[C@@H](C[C@@H](O)[C@@H]3[C@@]4(C)CC[C@@H](O)[C@@H](C)[C@@H]4CC[C@@]32C)/C1=C(/CCC=C(C)C)C(=O)O, CNC1C(OC2C(OC3C(O)C(O)C(NC(=N)N)C(O)C3NC(=N)N)OC(C)C2(O)C=O)OC(CO)C(O)C1O.O=S(=O)(O)O (centres undefined) [STREPTOMYCIN SULFATE [5mM; 10% aq DMSO + 5mM ethanolamine]]
